Some test systems named below: SR leukemia; RPMI-8226 leukemia; OVCAR-8 ovarian; OVCAR-5 ovarian; OVCAR-4 ovarian; SK-OV-3 ovarian; IGROV1 ovarian; OVCAR-3 ovarian; HS 578T breast; NCI/ADR-RES ovarian; T-47D breast; BT-549 breast; MDA-MB-435 melanoma; SW-620 colon; MCF7 breast; HCT-116 colon; HCC-2998 colon; KM12 colon.
Common to all, as to test: NCI-60 one-dose screen, 48 h (100 = growth as untreated, 0 = no growth, -100 = all killed)
Common to all, as to details: 10 µM unless noted

Each structure is given as a SMILES string. Compounds without any hit were thinned out: in the full panel of roughly 83,000, 20% have a hit.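 Cell lines were cultured in 96-well plates, exposed to a single compound concentration, and assessed for percent growth 48 hours later.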 Unmarked numbers belong to inactive results. Calls of active or inactive are those of the source. How the source made its calls: active means growth percent below 10; inactive means the rest.

Consider `Nc1nc(Nc2ccccc2SSc2ccccc2Nc2nc(N)nc(-c3ccc(C(F)(F)F)cc3)n2)nc(-c2ccc(C(F)(F)F)cc2)n1`, for which the growth in the assay on SR leukemia is -5.23% (active); with RPMI-8226 leukemia, 43.6%; in the assay on OVCAR-8 ovarian, 56%; in the assay with OVCAR-5 ovarian, 104%; in the assay on OVCAR-4 ovarian, 82%; in the assay on SK-OV-3 ovarian it was 104%. The growth in the assay with IGROV1 ovarian was 69.7%; in the assay on OVCAR-3 ovarian, 80.5%; in the assay on HS 578T breast, 78.7%; in the assay with NCI/ADR-RES ovarian, 56.4%; with T-47D breast, 41.7%; with BT-549 breast it was 75.6%. In addition, the growth was 74.9% in the assay on MDA-MB-435 melanoma; 80.4% in the assay on SW-620 colon; 52.2% in the assay on MCF7 breast; 51% in the assay with HCT-116 colon; 93.1% with HCC-2998 colon; 44.8% in the assay on KM12 colon.
With `COc1ccc(C(=O)c2cc(C)c(OC)c(C)c2)c(OC)c1N(C(=O)CCl)C(=O)CCl`, the growth in the assay on SR leukemia was 21%; in the assay on RPMI-8226 leukemia, 17.7%; with OVCAR-8 ovarian, 10.3%; in the assay with OVCAR-5 ovarian, 29.2%; in the assay with OVCAR-4 ovarian, 44.9%; in the assay with SK-OV-3 ovarian it was 2.36% (active). In addition, the growth in the assay with IGROV1 ovarian is 13.8%; in the assay on OVCAR-3 ovarian it was -6.63% (active); in the assay on HS 578T breast, 23%; in the assay with NCI/ADR-RES ovarian, -37.1% (active); in the assay with T-47D breast it was 51.2%; in the assay with BT-549 breast, 3.05% (active). Further, the growth with MDA-MB-435 melanoma is -46.8% (active); with SW-620 colon it was 20.3%; in the assay on MCF7 breast, 14%; in the assay on HCT-116 colon, -0.69% (active); with HCC-2998 colon, 13.5%; in the assay with KM12 colon, 6.61% (active).
Take `COc1ccc(/C=C/c2nc(Nc3ccc(S(=O)(=O)NC(C)=O)cc3)c3ccccc3n2)cc1`: the growth in the assay on SR leukemia is 53.9%; in the assay on RPMI-8226 leukemia, 76.9%; in the assay with OVCAR-8 ovarian, 76.2%; in the assay with OVCAR-5 ovarian it was 72.5%; in the assay with OVCAR-4 ovarian, 79.4%; in the assay with SK-OV-3 ovarian, 90.2%. Also, the growth is 91.6% in the assay with IGROV1 ovarian; 95.5% with OVCAR-3 ovarian; 82.8% in the assay with HS 578T breast; 85.9% in the assay with NCI/ADR-RES ovarian; 67.7% in the assay with T-47D breast; 86.8% in the assay with BT-549 breast. The growth was 63% in the assay on MDA-MB-435 melanoma; 68.2% in the assay with SW-620 colon; 46.7% in the assay on MCF7 breast; 47.4% in the assay with HCT-116 colon; 82.1% in the assay with HCC-2998 colon; 57.8% in the assay on KM12 colon.
On to `Cc1ccc(S(=O)(=O)NNC(=O)/C(=C\c2ccc(Cl)cc2)c2nc3ccccc3s2)cc1`, for which the growth is 72.8% with SR leukemia; 87% with RPMI-8226 leukemia; 88.1% in the assay on OVCAR-8 ovarian; 110% in the assay on OVCAR-5 ovarian; 94.2% with OVCAR-4 ovarian; 105% in the assay with SK-OV-3 ovarian. Also, the growth with IGROV1 ovarian was 91.4%; with OVCAR-3 ovarian, 96%; in the assay on HS 578T breast it was 98.1%; in the assay with NCI/ADR-RES ovarian it was 97.8%; with T-47D breast, 95%; in the assay on BT-549 breast it was 106%. In addition, the growth is 96.9% in the assay with MDA-MB-435 melanoma; 93.6% in the assay on SW-620 colon; 78.7% in the assay on MCF7 breast; 84.3% in the assay with HCT-116 colon; 103% in the assay on HCC-2998 colon; 96.6% with KM12 colon.
On to `N#C/C(=C\c1ccc(C(F)(F)F)cc1)c1cc2ccccc2[nH]1`, for which the growth in the assay with SR leukemia was 95.7%; in the assay on RPMI-8226 leukemia, 72%; with OVCAR-8 ovarian, 101%; with OVCAR-5 ovarian, 108%; in the assay with OVCAR-4 ovarian it was 92%; with SK-OV-3 ovarian, 93%. Moreover, the growth was 94.5% in the assay with IGROV1 ovarian; 104% in the assay on OVCAR-3 ovarian; 104% in the assay on HS 578T breast; 104% in the assay with NCI/ADR-RES ovarian; 89.8% with T-47D breast; 94.1% in the assay with BT-549 breast. For the same compound, the growth in the assay with MDA-MB-435 melanoma was 97.1%; in the assay with SW-620 colon, 100%; with MCF7 breast it was 77.4%; in the assay with HCT-116 colon, 94.9%; with HCC-2998 colon, 116%; in the assay on KM12 colon it was 97.7%.
As to `CCOC(=O)CC1CSC(N/N=C/c2ccc(-n3cccn3)cc2)=N1` (centres undefined), the growth was 98.3% in the assay on SR leukemia; 99.1% in the assay on RPMI-8226 leukemia; 97.8% in the assay with OVCAR-8 ovarian; 115% with OVCAR-5 ovarian; 109% in the assay with OVCAR-4 ovarian; 111% in the assay on SK-OV-3 ovarian. Moreover, the growth in the assay on IGROV1 ovarian is 114%; with OVCAR-3 ovarian it was 110%; in the assay on HS 578T breast it was 97.8%; in the assay on NCI/ADR-RES ovarian, 101%; in the assay with T-47D breast, 106%; in the assay with BT-549 breast, 116%. The growth with MDA-MB-435 melanoma is 110%; in the assay on SW-620 colon it was 106%; with MCF7 breast, 98.1%; in the assay on HCT-116 colon it was 98.7%; in the assay on HCC-2998 colon, 103%; in the assay on KM12 colon, 103%.
`CCCCCCOc1ccc(/C=N/Nc2cc(C)nc3ccc(Cl)cc23)cc1`: the growth in the assay on SR leukemia was -7.39% (active); in the assay on RPMI-8226 leukemia, -35.3% (active); in the assay on OVCAR-8 ovarian, -36.4% (active); in the assay on OVCAR-5 ovarian, 26.5%; in the assay with OVCAR-4 ovarian, -58.1% (active); in the assay with SK-OV-3 ovarian it was 90.2%. The growth with IGROV1 ovarian is -79% (active); with OVCAR-3 ovarian, -97% (active); with HS 578T breast, 28.5%; in the assay on NCI/ADR-RES ovarian it was -27.8% (active); with T-47D breast, 34.5%; with BT-549 breast it was 109%. Further, the growth is -75.9% (active) in the assay with MDA-MB-435 melanoma; -83.3% (active) in the assay with SW-620 colon; -66.6% (active) in the assay with MCF7 breast; -58.9% (active) in the assay with HCT-116 colon; -81.9% (active) in the assay with HCC-2998 colon; -68.2% (active) with KM12 colon.
In the case of `CC1(C)c2[nH]c3ccccc3c2C[C@]2(C)[C@H]3C(=O)C=C4[C@@H]5C[C@@](C)(C(N)=O)CC[C@]5(C)CC[C@@]4(C)[C@]3(C)CC[C@@H]12`, the growth in the assay on SR leukemia was 45.8%; in the assay with RPMI-8226 leukemia it was 42.3%; in the assay with OVCAR-8 ovarian, 75.1%; with OVCAR-5 ovarian, 93.3%; in the assay with OVCAR-4 ovarian it was 54.4%; in the assay on SK-OV-3 ovarian, 71.3%. Besides, the growth with IGROV1 ovarian was 84.4%; in the assay on OVCAR-3 ovarian it was 69.9%; in the assay on HS 578T breast, 71.4%; with NCI/ADR-RES ovarian it was 71.2%; in the assay on T-47D breast, 20.3%; in the assay on BT-549 breast it was 70.7%. Besides, the growth is 83.6% with MDA-MB-435 melanoma; 79.4% in the assay on SW-620 colon; 35.3% with MCF7 breast; 46.3% in the assay on HCT-116 colon; 79.2% with HCC-2998 colon; 67.5% in the assay with KM12 colon.

Source of the values: PubChem BioAssay (NCI).
